“And” between values parts separate entries of the source, which are not always exact repeats. Equal entries are not always repeated. The campaign covered roughly 410,000 compounds. About 2,400 (0.59%) were called active. Rule as the data show it: active = max activation above about 30%; inactive = the rest. The sample as a whole holds a higher share of actives than the screen did. Where a SMILES comes first, the peptide text is derived from it. Bridges are numbered along the chain shown (N, C = ends). [ ]: non-standard residue; d: D form. The star is where a group is joined. X1 = CC[C@H](C)CCCCC(=O)*; Dab = NCC[C@H](N)C(=O)O

D(3) dopamine receptor (Homo sapiens), sequence (P35462 whole entry, looked up): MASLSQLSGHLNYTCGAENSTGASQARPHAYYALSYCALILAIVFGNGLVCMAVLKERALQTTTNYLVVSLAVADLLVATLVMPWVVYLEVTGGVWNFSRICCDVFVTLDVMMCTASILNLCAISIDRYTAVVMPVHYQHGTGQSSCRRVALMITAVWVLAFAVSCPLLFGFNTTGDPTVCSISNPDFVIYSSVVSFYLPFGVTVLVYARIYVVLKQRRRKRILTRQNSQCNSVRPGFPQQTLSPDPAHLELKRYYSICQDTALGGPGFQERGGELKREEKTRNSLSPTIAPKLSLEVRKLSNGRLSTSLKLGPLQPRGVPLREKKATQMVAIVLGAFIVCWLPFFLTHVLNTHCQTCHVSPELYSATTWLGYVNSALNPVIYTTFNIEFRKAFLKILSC

The test addresses D(3) dopamine receptor (Homo sapiens) (UniProt P35462). As to the kind of experiment: qHTS of D3 Dopamine Receptor Agonist: qHTS. Also: 0% is about no effect. As to conditions: D3R DiscoveRx beta-arrestin cells, luminescence, 90 min; hits give high values. In a few lines: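 Cells at 1500/well, incubated overnight, then treated with pinned compounds (dopamine as control) for 90 min at 37 degrees C. DiscoveRx reagent added for 30 - 60 minutes at room temperature; luminescence read.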
For orientation: qHTS replaces the single test concentration by a dilution series.
As for `Cc1ccccc1OCC(O)CN1CCN(c2ccccn2)CC1` (configuration not stated), the max activation was 41.3% (active).

Regarding `Cc1nn2c(=O)cc(COC(=O)CNC(=O)c3ccc(F)cc3)nc2s1`, the max activation was -2.47% (inactive).

For the compound `COc1ccc(N2CCN(C(=O)CCSCc3ccccc3F)CC2)cc1`, the max activation was 1.03% (inactive).

Consider `Cc1ccc(CNC(=O)CCC(=O)N2Cc3ccccc3Oc3ncccc32)cc1`, for which the max activation is -12% (inactive).

With `CN1CC(O)c2cc(N=NC(N)=O)c(O)cc21` (configuration not stated), the max activation is -13% (inactive).

As to `Cc1ccc(C(=O)COC(=O)CCN2C(=O)C3C4CCC(C4)C3C2=O)cc1C` (configuration not stated), the max activation was -16.9% (inactive).

Take `COC(=O)c1ccccc1NC(=O)Cn1c(=O)n(-c2cccc(C(F)(F)F)c2)c(=O)c2c(C)c(C)sc21`: the max activation was -14.9% (inactive).

Consider `COc1ccc(NC(=O)CSc2nc3ncccc3[nH]2)c(OC)c1`, for which the max activation was -5.62% (inactive).

As to `COc1ccccc1CNCc1ccc(C(=O)O)s1`, the max activation was 6.32% (inactive).

As to `Cc1noc(C)c1S(=O)(=O)N1CCCC(C(=O)Nc2nccs2)C1` (configuration not stated), the max activation is 2.46% (inactive).

As for `Cc1nnc(C(=O)NC(C)(C)c2nc(C(=O)NCc3ccc(F)cc3)c(O)c(=O)n2C)o1`, the max activation is 4.42% (inactive).

Turning to `C#C[C@]1(O)CC[C@H]2[C@@H]3CCC4=C/C(=N/O)CC[C@@H]4[C@H]3CC[C@@]21CC`, the max activation is 4.22% (inactive).

With `Cc1ccc(C)c(S(=O)(=O)n2nc(C)c(S(=O)(=O)N3CCC(C)CC3)c2C)c1`, the max activation is 3.28% (inactive).

For `COc1ccc(OC)c(-c2c(=O)n(OCc3ccccc3Br)c3ccccc3[n+]2[O-])c1`, the max activation is -6.63% (inactive).

In the case of `Cc1ccccc1-n1c(SCC(=O)Nc2cccc3ccccc23)nc(O)cc1=O`, the max activation is 0.0019% (inactive).

Turning to `COc1ccc(C(=O)COC(=O)c2c(C)noc2C)cc1Cl`, the max activation was -4.54% (inactive).

Take `CC[C@H](C)CCCCC(=O)N[C@@H](CCN)C(=O)N[C@H](C(=O)N[C@@H](CCN)C(=O)N[C@H]1CCNC(=O)[C@H]([C@@H](C)O)NC(=O)[C@H](CCN)NC(=O)[C@H](CCN)NC(=O)[C@H](CC(C)C)NC(=O)[C@@H](CC(C)C)NC(=O)[C@H](CCN)NC1=O)[C@@H](C)O` (X1-[Dab]T[Dab][Dab][Dab][dL]L[Dab][Dab]T; lactam 4-C): the max activation is 0.26% (inactive).

As for `CC[C@H](C)CCCCC(=O)N[C@@H](CCN)C(=O)N[C@H](C(=O)N[C@@H](CCN)C(=O)N[C@H]1CCNC(=O)[C@@H]([C@H](C)O)NC(=O)[C@H](CCN)NC(=O)[C@H](CCN)NC(=O)[C@H](CC(C)C)NC(=O)[C@@H](CC(C)C)NC(=O)[C@H](CCN)NC1=O)[C@@H](C)O` (X1-[Dab]T[Dab][Dab][Dab][dL]L[Dab][Dab][dT]; lactam 4-C), the max activation is -1.99% (inactive).

`CCCCN(CC)CCCNC(=O)c1nn(C)c2c1CS(=O)(=O)c1ccccc1-2`: the max activation is 31.8% (active).

As for `COc1cc(Cl)c(NC(=O)C(NS(=O)(=O)c2cccs2)C(C)C)c(OC)c1` (configuration not stated), the max activation is 6.54% (inactive).

With `CCCN(CCC)CCNC(=O)Cn1cnc2sc(C)c(S(=O)(=O)N3CCC(C)CC3)c2c1=O`, the max activation is -7.98% (inactive).

Take `CO[C@H]1[C@@H](O)[C@H](N)[C@@H](O[C@H]2O[C@H]([C@H](C)N)CC[C@H]2N)[C@H](O)[C@@H]1N(C)C(=O)CN`: the max activation is 4.34% (inactive).

Turning to `O=C(CN1CCN(c2ccccn2)CC1)Nc1ccc(Br)cc1`, the max activation was 45.2% (active).

Turning to `Cc1ccc(-c2nnc(CN3CCN(C)CC3)o2)cc1`, the max activation was -9.28% (inactive).

Take `O=C1N(Cc2ccccc2)c2ccc(Cl)cc2C1(O)c1c[nH]c2ccccc12` (configuration not stated): the max activation is 8.47% (inactive).

As for `CCCn1c2ccccc2c2cnn(CC(=O)N3CCCC(C(=O)OCC)C3)c(=O)c21` (configuration not stated), the max activation was 6.55% (inactive).

Take `CNCC(O)c1ccc(O)c(O)c1` (configuration not stated): the max activation was 137% (active).

On to `CCOC(=O)c1cc(-c2ccccc2C)n(Cc2cc(C)no2)n1`, for which the max activation is 59.5% (active).

Turning to `O=C(CSc1ncc(S(=O)(=O)c2ccc(Br)cc2)c(=O)[nH]1)Nc1ccc2c(c1)OCCO2`, the max activation was 0.197% (inactive).

On to `Oc1ccccc1N1CCN(c2ncnc3sc(-c4ccccc4)cc23)CC1`, for which the max activation is 31.1% (active).

As for `COc1cc(OC)cc(C(=O)NCC(=O)N2CCCCCCC2)c1`, the max activation is -0.951% (inactive).

As for `C[C@H](NC(=O)c1nc[nH]c1C(=O)NCC(=O)OC(C)(C)C)C(=O)OCc1ccccc1`, the max activation is 48.3% (active).

For `Cc1ccc(NS(=O)(=O)c2ccc3c(c2)CC(=O)N3)cc1Cl`, the max activation was -10.2% (inactive).

For `CCCCOc1ccc(-c2ncc(C(=O)OCC)c(N)n2)cc1`, the max activation is 85% (active).

For the compound `Cc1ccc(Cc2nc3ccccc3nc2SCC(=O)Nc2cccc(C(F)(F)F)c2)cc1`, the max activation was 4.77% (inactive).

As to `COc1ccc(-n2cnnc2SCC(=O)Nc2cccc(S(N)(=O)=O)c2)cc1`, the max activation was 0.641% (inactive).

As to `COc1ccc(C(=O)Nc2cccc(C(=O)OCc3cc(=O)n4c5c(sc4n3)CCCC5)c2)cc1`, the max activation is -9.48% (inactive).

Take `CCc1ccc(CN(Cc2ccco2)C(=O)c2ccccc2Cl)cc1`: the max activation was -16.7% (inactive).

For the compound `Cc1cc2c(cc3c(SCc4nc(-c5ccccc5)oc4C)nnc(C)n32)o1`, the max activation is -6.34% (inactive).

Take `Cc1ccc(NC(=O)CN(C)C(=O)Cn2nnc(-c3ccccc3)n2)cc1`: the max activation was 5.42% (inactive).

For `COc1cc2c(cc1OC)[C@@H](Cc1cc(OC)c(OC)c(OC)c1)[N+](C)(CCCOC(=O)CC/C=C/CCC(=O)OCCC[N+]1(C)CCc3cc(OC)c(OC)cc3[C@H]1Cc1cc(OC)c(OC)c(OC)c1)CC2` (some centres not stated), the max activation is 4.34% (inactive) and 3.72% (inactive).

Consider `N#Cc1ccc(-c2ccc(Cl)cc2)nc1Oc1ccc(F)cc1`, for which the max activation is 34.7% (active).

As to `O=C(c1ccc(Br)o1)N1CCN(CCOc2ccccc2)CC1`, the max activation was 54.7% (active).

As for `Cc1ccc(Nc2ccc3cc(S(=O)(=O)N4CCCCC4)ccc3n2)cc1F`, the max activation is 3.49% (inactive).

Take `CCc1ccc(-n2c(SCc3cc(=O)n4cc(Br)ccc4n3)nc3[nH]ncc3c2=O)cc1`: the max activation was 18.2% (inactive).

In the case of `CS(=O)(=O)N(Cc1ccc(Cl)cc1)c1ccc(C(=O)NCCSCc2ccco2)cc1`, the max activation is 0.47% (inactive).

With `Cc1c(C(=O)OC(C)C)sc(NC(=O)c2cccnc2)c1C#N`, the max activation is -1.22% (inactive).

The values are drawn from PubChem BioAssay AID652048 (National Center for Advancing Translational Sciences (NCATS), 2013).
